Data reported in PubChem BioAssay (NCATS).
Several values for one entry are separate records, joined by “and”; a condition that tells them apart may be missing. Equal values may be shown once. Inconclusive results are not listed. Unmarked numbers belong to inactive results. The call rests on the fitted dose curve; in most records, active means well fitted activation curve with a large enough effect; inconclusive means small, poorly fitted or top-dose-only effect; inactive means flat fitted curve, though single readings scatter.

assay: qHTS assay for environmental chemicals that activate the Aryl hydrocarbon Receptor (AhR) signaling pathway (AID 651777); conditions: 1A2-DRE human hepatoma cells, luciferase, 24 h; activation: stronger effect = higher value; further: % of control where 0% means no effect; nearly all actives have a fitted effect of over 15% in size
Excerpt: National Center for Advancing Translational Sciences [NCATS]
NIH Chemical Genomics Center [NCGC]
U.S. Environmental Protection Agency [EPA]
National Institutes of Environmental Health Sciences [NIEHS]
National Toxicology Program [NTP]
The Aryl hydrocarbon Receptor (AhR) plays a critical role in the development of cancer or neoplasm and its formation is most likely due to genetic mutations and the influence of environment. Exposure to environmental pollutants such as polycyclic aromatic hydrocarbons (PAH), their halogenated derivatives and heterocyclic amines causes the induction of phase I and II enzymes. The transcriptional activation of CYP1A2 is directly regulated by AhR.
A cell based assay (1A2-DRE cells, developed by Puracyp, Inc., CA) was used to assess the activation of AhR. Human hepatoma cells were stably transfected with the dioxin response element (DRE) and CYP1A2 promoter fused to a luciferase gene. Increased luciferase activity can be used to identify the compounds that cause the induction of CYP1A2 and AhR activation.
1,200 cells in 5 uL/well were dispensed into white wall/solid bottom 1536-well plates using a Multidrop Combi (Thermo Scientific) dispenser. Following transfer of 23 nL compound or DMSO vehicle by a pin tool, the plates were incubated 24 hr at 37 C and 5% CO2. 5 ul One-Glo (Promega) was then added to each well and following 30 min incubation at room temperature, luciferase activity was quantified on a ViewLux CCD-based plate reader.

With `C=CC(C)=O` as the compound, how does the activation read?
The activation was 1.86%.

Which activation does the source give for `Cc1cccc([N+](=O)[O-])c1` here?
Its activation is -1.15% and 1.37%.

With `O=NN(c1ccccc1)c1ccccc1` as the compound, how does the activation read?
Its activation is 0.195% and 0.974%.

With `CCc1cccc(C)c1N(C(=O)CCl)C(C)COC` (stereo not given) as the compound, how does the activation read?
The activation was -0.315%.

For `CC(C)(C)OOC(C)(C)C`, which activation is on record?
Its activation is -0.903%.

For `CC(=O)[O-].CC(=O)[O-].O.O.O.[Pb+2]`, which activation is on record?
Its activation is 1.24% and 0.452%.

With `ClC(Cl)=C(Cl)C(Cl)=C(Cl)Cl` as the compound, how does the activation read?
Its activation is -0.54% and -2.12%.

Which activation does the source give for `C1CCC2CCCCC2C1` (stereo not given) here?
Its activation is -0.339%.

Which activation does the source give for `COc1nc(NC(C)C)nc(NC(C)C)n1` here?
Its activation is -1.56%.

With `BrCCBr` as the compound, how does the activation read?
Its activation is -1.12% and 0.568%.

For `Cc1ccc(O)c(C)c1`, which activation is on record?
The activation was -0.285% and -2.95% and -1.2%.

For `Brc1ccc(Oc2cc(Br)c(Br)cc2Br)c(Br)c1`, which activation is on record?
The activation was 5.38% and 0.601% and 5.34%.

With `CCOP(=S)(OCC)SCSC(C)(C)C` as the compound, how does the activation read?
The activation was 0.254% and 2.38%.

For `CCCCCCCCCc1ccc(O)cc1`, which activation is on record?
The activation was 10.9% and 1.36%.

With `O=C=NC1CCCCC1` as the compound, how does the activation read?
Its activation is 2.61% and 5.17%.

With `Nc1ccccc1Cl` as the compound, how does the activation read?
The activation was 0.951%.

Which activation does the source give for `Cc1ccc([N+](=O)[O-])cc1C` here?
The activation was -0.487% and 1.08%.

Which activation does the source give for `c1ccc(N=Nc2ccccc2)cc1` here?
Its activation is -0.472% and 1.23%.

Which activation does the source give for `COc1ccc(C=O)cc1OC` here?
Its activation is 0.671% and 1.28%.

Which activation does the source give for `O=S1OCC2C(CO1)C1(Cl)C(Cl)=C(Cl)C2(Cl)C1(Cl)Cl` (stereo not given) here?
The activation was -0.06%.

For `C=CCOC(C)=O`, which activation is on record?
The activation was -0.904%.

For `CC(O)CCl` (stereo not given), which activation is on record?
Its activation is 0.217% and 1.37%.

For `Nc1c(Cl)c(Cl)nc(C(=O)O)c1Cl`, which activation is on record?
Its activation is 6.67% and 13.8% and 2.52%.

Which activation does the source give for `ClC(Cl)=C(Cl)Cl` here?
The activation was -0.882% and 0.706%.

With `C=CCc1ccc(OC)cc1` as the compound, how does the activation read?
Its activation is 0.798%.

For `CNC(=O)Oc1ccccc1OC(C)C`, which activation is on record?
The activation was -1.13%.

Which activation does the source give for `O=[N+]([O-])c1cccc2ccccc12` here?
The activation was 0.626% and 5.73%.

With `Clc1ccc2ccccc2c1` as the compound, how does the activation read?
Its activation is 0.057%.

Which activation does the source give for `CNC(=O)CSP(=S)(OC)OC` here?
Its activation is 0.301% and 4.06%.

With `CNC(=O)N(C)c1nnc(C(C)(C)C)s1` as the compound, how does the activation read?
Its activation is 3.03%.

Which activation does the source give for `N#Cc1c(Cl)cccc1Cl` here?
The activation was -0.167%.

With `COP(N)(=O)SC` (stereo not given) as the compound, how does the activation read?
Its activation is -0.0851% and 1.26%.

Which activation does the source give for `CC(C)(OO)c1ccccc1` here?
The activation was 0.536% and 0.232%.

For `Cc1ccc2ccccc2c1`, which activation is on record?
Its activation is 1.58%.

Which activation does the source give for `Brc1ccccc1` here?
Its activation is -1.29% and 1.99%.

For `Cc1cccc(C#N)c1`, which activation is on record?
The activation was 2.06%.

With `C[C@H]1CCCC(=O)CCC/C=C/c2cc(O)cc(O)c2C(=O)O1` as the compound, how does the activation read?
Its activation is -5.88% and -4.48% and -7.69%.

For `CCC[CH2][Sn]([Cl])([Cl])[Cl]`, which activation is on record?
Its activation is 0.348% and 0.965%.

With `O=C(Cl)C(Cl)(Cl)Cl` as the compound, how does the activation read?
The activation was 0.0046%.

Which activation does the source give for `CCOc1ccc(N)cc1` here?
The activation was 1.6%.
